Reference: article PMC7819943, “Rice protein-binding microarrays: a tool to detect cis-acting elements near promoter regions in rice”
Whole data set: some 39,000 sequences, median “fluorescence intensity (a.u.)” near 4,300, cut for the highest 2% near 39,000. The list comes from a sample in which the highest values are over-represented; it also holds similar and randomly drawn sequences.

Each sequence was assayed against T1, OsSMF1 (Oryza sativa, UniProt Q6ZLB0 1-436) (assay: protein-binding microarray (RPBM); PBS, 2% BSA, 51.3 ng/ul salmon testes DNA, 50 uM zinc acetate, 200 nM TF, 25 C, 1 h; high values mean tight binding). Conditions: protein: recombinant; tags: N-terminal polyhistidine and DsRed monomer fusion (pET32a); chain copies: 2; label: CyDye5-dUTP incorporated in the synthesized complementary strand; 3' TTTTT single-stranded linker to array surface; dsDNA, one strand shown.
T1 sequence: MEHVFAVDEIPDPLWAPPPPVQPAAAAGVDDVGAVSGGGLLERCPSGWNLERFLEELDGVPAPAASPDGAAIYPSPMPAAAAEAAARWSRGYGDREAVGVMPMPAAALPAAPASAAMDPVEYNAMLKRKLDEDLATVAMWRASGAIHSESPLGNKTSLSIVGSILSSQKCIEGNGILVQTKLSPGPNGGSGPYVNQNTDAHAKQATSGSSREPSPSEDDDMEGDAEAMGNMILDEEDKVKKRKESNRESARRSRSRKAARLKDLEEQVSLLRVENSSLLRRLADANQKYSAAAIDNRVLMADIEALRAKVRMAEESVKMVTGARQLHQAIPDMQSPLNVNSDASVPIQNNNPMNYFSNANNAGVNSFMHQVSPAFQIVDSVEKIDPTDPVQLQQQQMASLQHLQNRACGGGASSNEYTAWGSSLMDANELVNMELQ
In short: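 For the binding signal, per-feature fluorescence intensity was read in arbitrary units on an Axon 4000B scanner. Before scanning, a 2% BSA-blocked custom Agilent array made double-stranded with Cy5-dUTP was washed after 1 h at 25 °C with 200 nM protein and 50 µM zinc acetate. The proteins were Ni–NTA-purified transcription factors with N-terminal polyhistidine and DsRed fusions, expressed in E. coli BL21-CodonPlus.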

Sequence | binding signal
TAGCAAGAGACCTTGTTGAGCATGTCATCAATGTCAAGTGCGGAGTCACCTAGTGCAG | 4150 fluorescence intensity (a.u.)
TGTGAGCACGGATCGACGATGAAAACAGACGAAGAACATTCGGAGTCACCTAGTGCAG | 27400 fluorescence intensity (a.u.)
AACCCCAGAAACCAGAGGCGGGCTGGTTGATCCATTCTTTCGGAGTCACCTAGTGCAG | 45000 fluorescence intensity (a.u.)
CCACCGCCGCCACACAGTCCGCTTCGGTTCCCCGTTTCCGCGGAGTCACCTAGTGCAG | 65500 fluorescence intensity (a.u.)
GCCGTGAACCAAAGCTCTTGCCGTGCTGTGCCGTGCCGGTCGGAGTCACCTAGTGCAG | 3220 fluorescence intensity (a.u.)
CTCCTCTCCTCTCTTCTCCACATCCACAAGAAATTTCGTACGGAGTCACCTAGTGCAG | 3630 fluorescence intensity (a.u.)
GGCCAGTTCTCTTCCACGTGGAGGCGGCCTCTCACAGCCGCGGAGTCACCTAGTGCAG | 10300 fluorescence intensity (a.u.)
TCACGGCCGCCTCCGCCATCTGCACAACCTCGCCGCCGCCCGGAGTCACCTAGTGCAG | 65500 fluorescence intensity (a.u.)
CTAAATCCTCGGGTCCACATGTCATACTCAGCCTCTTTACCGGAGTCACCTAGTGCAG | 5460 fluorescence intensity (a.u.)
CCCTTACACCGCCCTGTGAACAGTCACTGACAATCCTGGCCGGAGTCACCTAGTGCAG | 4330 fluorescence intensity (a.u.)
ATTATGAGCCATGATTCTCTCATCATGCAATGTCCCAGCACGGAGTCACCTAGTGCAG | 22100 fluorescence intensity (a.u.)
ATGCATGGTATGTCACGTTGTGACTTGCCTACACTAAAGCCGGAGTCACCTAGTGCAG | 4520 fluorescence intensity (a.u.)
ATACGGCACCATTTACGTGTATATGTGTCGTACATGCATACGGAGTCACCTAGTGCAG | 3470 fluorescence intensity (a.u.)
GATTCAAGGTTGAGAGGACCTAAGATGTCCAATGATGTGTCGGAGTCACCTAGTGCAG | 3470 fluorescence intensity (a.u.)
ATTGCCACGTAGGCGCCACGTGGCGCCACATCAGCAAAACCGGAGTCACCTAGTGCAG | 40700 fluorescence intensity (a.u.)
CGCCGCCGCCGTCGCTGCCGCCGCCGCCGCCGCCTAGGGTCGGAGTCACCTAGTGCAG | 29300 fluorescence intensity (a.u.)
AGATTTTGGGTGTGTTTGGTTGCTTGCATTGTTTTAGTCTCGGAGTCACCTAGTGCAG | 3300 fluorescence intensity (a.u.)
AATTACCACCCTAACTCAATTAGAAGCGGTTTTCAGCCTACGGAGTCACCTAGTGCAG | 52400 fluorescence intensity (a.u.)
TTATTATTATTGGATGGTTAGATGACAAATCCAACCTCACCGGAGTCACCTAGTGCAG | 3640 fluorescence intensity (a.u.)
GCGGTTTCCTAGTTGACTGACCAAACAATTCATATATATTCGGAGTCACCTAGTGCAG | 6140 fluorescence intensity (a.u.)
AGTATCAGATTCCAACTCACATGCCACGTCACATGCATGCCGGAGTCACCTAGTGCAG | 42200 fluorescence intensity (a.u.)
TGCACACCCAGGTTGAAGACGACAATGACGAGCTCGGGCGCGGAGTCACCTAGTGCAG | 3330 fluorescence intensity (a.u.)
CACGAGTGCCTCTCCGTCATGCTCCACGACAGCTGCAGCCCGGAGTCACCTAGTGCAG | 4760 fluorescence intensity (a.u.)
AAACAGAGGGGAAGAGAGAGGATCGTCGTCGACGATGATGCGGAGTCACCTAGTGCAG | 3200 fluorescence intensity (a.u.)
CGCACACATGAGCTCATGATGTGAACGTGATGATGGTGCGCGGAGTCACCTAGTGCAG | 48500 fluorescence intensity (a.u.)
TCAAATCAAATTGCCACGTAAGCGCCACGTCACTGCCACACGGAGTCACCTAGTGCAG | 35200 fluorescence intensity (a.u.)
CGTTGCGCACGTACAGCTCACGCTCAAGTCGTACACATTACGGAGTCACCTAGTGCAG | 3840 fluorescence intensity (a.u.)
TGTCACGAAAATCTTAATATTCATTTGGAGAAAAGAACGGCGGAGTCACCTAGTGCAG | 49000 fluorescence intensity (a.u.)
